Experimental data taken from PubChem BioAssay AID2289 (National Center for Advancing Translational Sciences (NCATS), 2010).
Values joined by “and” are separate entries in the source; they are usually repeats but may differ in a detail not shown here. Equal values may be shown once. Out of some 340,000 compounds screened, about 3,300 (0.97%) were called active. About 9% were inconclusive and are not listed. The call rests on the fitted dose curve; in most records, active means well fitted inhibition curve with a large enough effect; inconclusive means small, poorly fitted or top-dose-only effect, or effect the other way; inactive means flat fitted curve, though single readings scatter. This is one part of the list.

Assay: qHTS Assay for Modulators of miRNAs and/or Inhibitors of miR-21; further: nearly all actives have a fitted effect of over 55% in size
Conditions: HeLa miR-21-FLuc reporter, luciferase luminescence, 48 h; actives lower the signal
Summary of the method: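 HeLa cells endogenously expressing miR-21, stably carrying CMV-driven firefly luciferase with a downstream miR-21 binding site, 2000 cells/well. Titrations up to approximately 40 uM, 48 hours; luciferase luminescence read.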
Potency means the concentration at half of the fitted maximal effect.

Potency, active:
COc1ccc(N=Nc2ccc(N)nc2N)cc1 2.61 µM
CCOC(=O)CSc1nc2cc3c(cc2cc1C#N)OCCO3 0.147 µM
CC(=O)N(c1nnc(-c2cccc(C)c2)s1)C1CCCC1 8.26 µM
CN(C)c1ccc(-c2nnc(-c3cccnc3)o2)cc1 1.31 µM
COc1ccc(N/C=C/C(=O)c2ccc3c(c2)OCO3)cc1OC 13.1 µM
Cn1nnc2cc(C(=O)Nc3ccc4ccccc4c3)ccc21 0.585 µM
Clc1ccc(Cc2nnc(-c3cccs3)o2)cc1 18.5 µM
O=c1cc(-c2ccc3c(c2)OCCO3)oc2ccc(Cl)cc12 0.185 µM
Cc1ccc(N(CC(=O)Nc2ccc3c(c2)OCCO3)S(C)(=O)=O)cc1 10.4 µM
Cn1nnc(NC(=O)c2ccc3ccccc3c2)n1 14.7 µM
Cc1cccc(NC(=O)Cc2noc3ccccc23)c1 5.85 µM
CC1=NN(C(N)=S)C(=O)C1N=Nc1ccc(Br)cc1 (stereo not drawn) 1.31 µM
CC1=C(c2ccc(C)cc2)[N+](=O)C(C)(C)N1[O-] 3.69 µM
C/C(=N/NC(=O)c1cccs1)c1cccs1 2.93 µM
Cc1ccccc1OCCCn1c(=O)sc2ccccc21 6.56 µM
COc1cc(/C=C2/C(=O)ON=C2C)ccc1OCc1cccc(F)c1 10.4 µM
CN1CCC(Oc2ccc(Sc3ccccc3)cc2)CC1 5.21 µM
COc1ccc(CN(C(=O)c2cc3ccccc3oc2=O)C2CCS(=O)(=O)C2)cc1OC (stereo not drawn) 5.85 µM and 13.1 µM
CCc1cc(C(=O)Nc2ccc(C)cc2Br)cs1 1.04 µM
C=CCn1c(SCC(N)=O)nc2scc(-c3ccc(C)o3)c2c1=O 5.85 µM
Cc1ccc(NC(=O)c2ncn(-c3ccccc3)n2)cc1Cl 3.29 µM
CCOc1ccc(Nc2nc(-c3cccnc3)cs2)cc1 0.585 µM
O=C(C[n+]1cn(C(F)F)c2ccccc21)c1ccc(OC(F)F)cc1 5.85 µM
Cc1ccc(Nc2nc(-c3ccc(O)c(O)c3)cs2)nc1 8.26 µM
O=C(/C=C\Nc1ccc2c(c1)OCO2)c1ccc2c(c1)OCO2 5.85 µM
O=C(CSc1ccc(-c2ccccc2)nn1)c1ccccc1 16.5 µM
N#Cc1ccc(-c2csc(NC3=NCCCCC3)n2)cc1 6.56 µM
c1ccc(-c2csc(Nc3ncccn3)n2)cc1 0.208 µM
Oc1ccc(-c2csc(Nc3ccccn3)n2)cc1O 2.61 µM
Cc1ccnc(NC(=S)NC(=O)c2ccco2)c1 1.17 µM
COc1cccc2oc3cc(C#Cc4ccccn4)ccc3c(=O)c12 2.93 µM
Cc1cccc(-c2nsc(SCC(=O)Nc3ccc4c(c3)OCO4)n2)c1 13.1 µM
CCC(=O)c1ccc(OCc2ccc(C(=O)OC)cc2)cc1 0.261 µM
O=C(CSc1ccc(-c2ccccc2)nn1)Nc1ccc2c(c1)OCCO2 8.26 µM
Nc1c(-c2cccc([N+](=O)[O-])c2)nc2ccccn12 5.85 µM
CCOc1ccc(NC(=O)Nc2cc(C)ccc2F)cc1 1.85 µM
Cc1csc(Nc2ccc(Cl)cc2)n1 10.4 µM
O=C(Nc1ccccc1Br)c1cc(=O)c2ccccc2o1 2.07 µM
NC(=O)c1ccsc1NC(=O)c1cc(=O)c2ccccc2o1 0.329 µM
CCC(=O)c1ccc(OCc2ccc(C#N)cc2)cc1 9.27 µM
Cc1ccsc1/C=N\NC(=O)c1cc(C(C)(C)C)[nH]n1 4.14 µM
Cc1cc(N)n2ncc(-c3ccccc3)c2n1 3.29 µM
CC(C)c1nnc(NC(=O)COc2ccccc2[N+](=O)[O-])s1 9.27 µM
CCCCCC(=O)Nc1ccc2ccccc2c1 4.65 µM
CCOC(=O)CSc1nc2cc3c(cc2cc1C#N)OCO3 1.04 µM
COc1ccccc1CCCNC(=O)C1CCC(=O)N(Cc2ccccc2F)C1 (stereo not drawn) 14.7 µM
CN(C)c1ccc(/C=N\Nc2ccccn2)cc1 0.521 µM
Cc1ccc(-c2nn(-c3ccccc3)cc2CO)cc1 14.7 µM
COc1ccc(/C(N)=N/OC(=O)C2CCCCC2)cc1OC 2.93 µM
COc1ccc(/C=N/NC(=O)c2ccoc2C)cc1O 6.56 µM
Cc1nc2c(-c3ccc(F)cc3)cnn2c(N)c1-c1ccc(F)cc1 0.414 µM
CCc1cccc2c(C(=O)COC(=O)c3ccccc3)c[nH]c12 16.5 µM
O=C(NN/C(=N/S(=O)(=O)c1ccc(Cl)cc1)c1ccccc1)c1cccc(Cl)c1 2.07 µM
O=C(CSc1nc(-c2ccc(F)cc2)cs1)N1CCOCC1 6.56 µM
O=C(CSc1ccc(-c2ccccc2)nn1)c1cccs1 7.36 µM
Cc1ccc(Nc2nc(C)cs2)cc1 6.56 µM
O=C(Nc1nc2ccsc2c(=O)s1)c1ccc(F)cc1 0.414 µM
CCOC(=O)c1cnc2c(-c3ccccc3)cnn2c1C 0.927 µM
COc1ccc(NC(=O)c2cc3ccccc3o2)c(OC)c1 0.585 µM
Cc1cc(N)n2ncc(-c3ccc(F)cc3)c2n1 4.65 µM
Cc1cc(N)n2ncc(-c3cccc(Br)c3)c2n1 3.29 µM
O=C(c1cc2ccccc2oc1=O)N1CCOCC1 16.5 µM
Cc1ccc2nc(-c3ccc(NC(=O)CCN4C(=O)c5ccccc5C4=O)cc3)sc2c1 0.0927 µM
O=C(NCCc1c[nH]c2ccccc12)c1ccc(Cl)cc1 7.36 µM
N#Cc1ccc(-c2cccnc2)nc1SCC(=O)c1ccccc1 5.85 µM
Nn1c(SCc2ccccc2)nc2ccccc21 4.14 µM
O=C(NCc1cccnc1)c1cc(-c2ccccc2)on1 18.5 µM
O=C(COc1ccccc1Br)Nc1ccc2c(c1)OCCCO2 0.927 µM
